dFosB act-1: mouse delta FosB homodimer activation; AID 493131; activation, % at 25 µM; purified delta FosB, TAMRA-CDK5 oligo fluorescence polarization; percent of positive-control signal above neutral wells; 0.99% of 340,000 active; P13346;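 active means mean activation above about 17%, with every replicate also reaching it, limit read from the data, passing the limit was not always enough; inconclusive means only one of the two conditions met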
CDK5 inh: inhibitors of human CDK5/p35 kinase; Recombinant CDK5/p35, ADP-Glo luminescence, 60 min; 0.01% of 330,000 active; inhibition, % at 10 µM; Q00535+Q15078;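 active means highest replicate inhibition of at least 50% and at least 75% of replicates reaching 50%; inconclusive means only one of the two criteria met; inactive means both criteria failed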;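 further: plate controls were DMSO neutral control for no effect and GW8510 at 10 µM for full effect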
Target sequence (Q00535 whole entry, looked up): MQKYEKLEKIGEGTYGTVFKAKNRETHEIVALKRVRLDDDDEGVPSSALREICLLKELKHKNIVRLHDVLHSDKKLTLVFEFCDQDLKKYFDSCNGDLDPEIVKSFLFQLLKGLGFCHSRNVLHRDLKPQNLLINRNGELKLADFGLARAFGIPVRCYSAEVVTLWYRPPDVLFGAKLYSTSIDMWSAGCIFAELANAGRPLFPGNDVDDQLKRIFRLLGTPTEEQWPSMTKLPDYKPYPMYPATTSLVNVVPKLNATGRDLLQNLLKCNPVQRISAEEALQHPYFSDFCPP
Target sequence (Q15078 whole entry, looked up): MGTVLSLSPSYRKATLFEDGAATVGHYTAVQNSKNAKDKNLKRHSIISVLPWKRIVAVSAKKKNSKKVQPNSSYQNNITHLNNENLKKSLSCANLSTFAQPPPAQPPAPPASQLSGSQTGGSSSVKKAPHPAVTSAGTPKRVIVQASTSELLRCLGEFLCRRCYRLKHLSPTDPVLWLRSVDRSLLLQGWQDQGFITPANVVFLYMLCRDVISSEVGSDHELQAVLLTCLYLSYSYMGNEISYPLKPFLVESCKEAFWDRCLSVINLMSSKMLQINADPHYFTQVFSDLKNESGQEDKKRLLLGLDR
FGF22 binding-1: shifts melting point of recombinant human FGF22; activity (Tm shift, normalised), % at 9.99 µM; recombinant FGF22 thermal shift, SYPRO orange fluorescence; percent of sucrose octasulfate shift, DMSO zero; Q9HCT0; 1.5% of 340,000 active;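 active means mean Tm shift, scaled 0 neutral to 100 positive control, at about 1.3% or above, every replicate too, limit read from the data; inconclusive means no clear call, values can overlap the other calls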
SIRT5 block: inhibitors of human sirtuin-5 desuccinylase; Q9NXA8; Purified SirT5, succinyl-peptide AMC, trypsin-coupled fluorescence; inhibition, % at 15 µM; 1.1% of 330,000 active; AID 652115; in the data active means inhibition above about 15%; inconclusive means no clear call, values can overlap the other calls
PglD inh: inhibitors of Campylobacter jejuni PglD acetyltransferase; purified PglD enzyme, DTNB colorimetric CoA detection; inhibition, % at 12.5 µM; 0.098% of 360,000 active; in the data active means inhibition above about 16%, passing the limit was not always enough; inconclusive means no clear call, values can overlap the other calls
PvdQ inh: P. aeruginosa PvdQ acylase inhibition; purified PvdQ acylase, fluorescence plate reader; inhibition, % at 10 µM; 0.063% of 340,000 active; in the data active means inhibition above about 30%, passing the limit was not always enough; inconclusive means no clear call, values can overlap the other calls;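 further: 0% = vehicle neutral wells and 100% = reference inhibitor wells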
dFosB act-2: delta FosB (mouse) homodimer activation; activation, % at 24.9 µM; 2,400 tested, under 10 active; shares compounds with dFosB act-1; purified delta FosB, TAMRA-CDK5 oligo fluorescence polarization; normalised: neutral wells 0, positive control 100;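 active means highest replicate activation at or above 34% and every replicate reaching that threshold; inconclusive means meets only one of the two criteria; inactive means meets neither criterion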;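 further: higher polarization means more probe DNA bound by delta FosB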
PglD inh SP: PglD (C. jejuni) inhibition confirmation; 320 tested, under 10 active; shares compounds with PglD inh; inhibition, % at 20 µM; Purified C. jejuni PglD, DTNB absorbance 412 nm; AID 743156;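 active means mean inhibition across replicates of at least 20% with every single replicate also at 20% or more; inconclusive means mean inhibition at least 20% but some replicate falls below 20%; inactive means mean inhibition under 20% and not all replicates reach it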;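 further: initial rate of CoA release by acetyl transfer from AcCoA to the UDP-4-amino sugar; 0% = median of neutral control wells and 100% = median of positive control wells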
FGF22 binding-2: binders of human FGF22 by thermal shift; shares compounds with FGF22 binding-1; recombinant FGF22 thermal shift, SYPRO orange fluorescence; thermal shift activity, °C (ΔTm) at 38 µM; 2% of 1,000 active;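 active means fitted rise in melting shift crosses a set limit at or below the top valid dose tested; inconclusive means flat fit at mid-level activity, or a poor quality fit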
SYPRO no-protein: shows thermal shift signal without protein, FGF22 counter-screen. shares compounds with FGF22 binding-1. compound-only SYPRO orange thermal shift counter-screen, no protein. AC50, µM (titrated, usually from 38 µM). 2% of 1,000 active. AID 743019;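 active means rising signal whose fitted curve reaches the 0.54 level within the top valid dose, showing a melting point, actives reach about 13 µM in these data; inactive means the rest, including activity in the opposite direction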; further: value is where the raw curve crosses a fixed level and not half-maximal
* = called active by the depositor; i = inactive; ? = inconclusive; / = no result shown; [ ] = remark or other dose. Most compounds without a hit are left out; they make up all but 2.8% or so of the library.

SMILES	dFosB act-1	CDK5 inh	FGF22 binding-1	SIRT5 block	PglD inh	PvdQ inh	others
NC(N)=Nc1ccc2[nH]c3c(c2c1)C[C@@]1(O)[C@H]2Cc4ccc(O)c5c4[C@@]1(CCN2CC1CC1)C3O5 (stereo partly drawn)	45.2*	-0.1	-0.1	/	-2.4	-11.5	dFosB act-2=5.0
CC(C)N1CCN(Cc2cccc3c2OCO3)CC1CCO (stereo not drawn)	-0.4	-1.6	42.6	-0.3	21.3*	-2.8	PglD inh SP=0.9
Cc1ccc2c(c1)C1CN(C)CCC1N2C(=O)c1cccnc1Cl (stereo not drawn)	-7.7	-1.7	0.1	-1.4	/	-15.0
COC(=O)[C@H]1[C@H](CO)[C@H]2Cn3c(ccc(-c4ccc(F)cc4)c3=O)[C@@H]1N2Cc1ccccc1	/	/	0.4	-1.3	-4.0	/
CC(=NCc1cccnc1)c1c(O)n(-c2ccccc2C)c(=O)[nH]c1=O	-0.1	-1.7	0.2	27.2*	-0.1	-16.0
CN1/C(=C\C=Nc2ccccc2)C(C)(C)c2ccccc21	25.9*	1.2	/	/	-4.3	-5.5	dFosB act-2=5.5
COC(=O)[C@@H]1[C@@H](CO)[C@@H]2Cn3c(ccc(-c4cccc(F)c4)c3=O)[C@H]1N2Cc1ccncc1	/	/	0.1	2.2	-3.4	/
O=C(O)[C@@H]1[C@@H](CO)[C@@H]2Cn3c(ccc(-c4cncnc4)c3=O)[C@H]1N2C(=O)NC1CCCC1	/	/	-0.1	-16.2	0.3	/
CN1CCN(c2ccc(S(=O)(=O)C(F)(F)F)cc2[N+](=O)[O-])CC1	5.5	0.7	0.0	20.5*	-10.1	-8.7
CCN1[C@@H]2c3ccc(-c4cccc(C(=O)N(C)C)c4)c(=O)n3C[C@H]1[C@H](CO)[C@H]2C(=O)OC	/	/	0.0	-2.5	-2.4	/
O=C1NC(=O)N(Cc2ccccc2)C(=O)/C1=C\C=C\c1ccco1	-14.8	-1.4	0.0	5.9	-0.4	-9.2
C/C(=N\N1CCCCCC1)c1c(O)n(-c2ccc(Cl)cc2)c(=O)[nH]c1=O	10.0	-1.8	0.0	-7.6	4.7	-0.3
CN1C(=O)C(=Cc2ccccc2OCc2ccc(Cl)cc2)C(=O)N(C)C1=O	-1.8	-0.3	0.4	112.2*	/	3.3
O=C(NCCN1CCC2(CC1)C(=O)NCN2c1ccccc1)c1ccc2ccccc2c1	/	/	1.9*	/	/	/	FGF22 binding-2=0.034;SYPRO no-protein=i
C[N+]1=C(/C=C/Nc2ccccc2)C(C)(C)c2ccccc21	23.0*	-0.7	/	/	/	5.5	dFosB act-2=?
COC(=O)[C@@H]1[C@@H](CO)[C@@H]2Cn3c(ccc(-c4ccccc4F)c3=O)[C@H]1N2Cc1ccncc1	/	/	-0.5	5.2	0.2	/
O=C(Cc1ccccn1)N1CC2(C1)[C@H](c1ccccc1)[C@H](CO)N2Cc1ccccn1	/	/	0.1	-1.1	/	/
O=C(Cc1ccccn1)N1CCCCN2[C@@H](CO)[C@H](c3ccc(C#Cc4ccccc4)cc3)[C@@H]2C1	/	/	0.0	1.7	5.3	/
Cc1cc(OCC(=O)NC(Cc2ccc(Cl)cc2)C(=O)O)c2c3c(c(=O)oc2c1)CCC3 (stereo not drawn)	-15.1	-1.1	1.7*	-2.0	-3.0	-12.7	FGF22 binding-2=-0.155;SYPRO no-protein=i
CCCCCn1c(=O)c(C(=O)Nc2ccccc2S(N)(=O)=O)c(O)c2ccccc21	62.5*	-0.1	0.4	-2.1	/	4.5	dFosB act-2=?
O=C(Cc1cccnc1)N1CCCCN2[C@H](CO)[C@@H](c3ccc(/C=C/c4ccccc4)cc3)[C@H]2C1	/	/	0.0	-1.8	2.2	/
O=C1NC(=O)C(=Cc2ccc(Sc3ccccc3)o2)C(=O)N1	-3.1	5.8	-0.3	-2.7	1.7	1.4
O=C(/C=C/c1c[nH]c2ccccc12)c1c(O)n(CCc2ccccc2)c(=O)[nH]c1=O	22.2*	-3.6	-0.2	0.3	0.3	-22.8	dFosB act-2=?
C=CCN(CC=C)Cc1c[nH]c2ccccc12	/	/	0.5	0.4	/	/
CCN1/C(=C/C=C/C2=[N+](CC)c3ccccc3C2(C)C)C(C)(C)c2ccccc21	/	/	0.2	2.6	2.2	/
SMILES	dFosB act-1	CDK5 inh	FGF22 binding-1	SIRT5 block	PglD inh	PvdQ inh	others
Cc1cc(NC(=O)COC(=O)c2c(C)nn(Cc3ccccc3Cl)c2Cl)no1	46.2*	0.1	/	/	/	3.5	dFosB act-2=-13.4
Cc1ccc(OC(=O)N(C)C[C@H]2OCc3ccccc3-c3c(n(C)c4ccccc34)C(=O)N([C@H](C)CO)C[C@H]2C)cc1	/	/	-0.4	5.6	/	/
COC(=O)[C@H]1N[C@H]2c3ccc(C4=CCCC4)c(=O)n3C[C@H]2[C@@H]1CO	/	/	0.0	-6.2	0.7	/
CN(C)c1ccc(/C=C/C=C2/C(=O)NC(=O)N(c3ccccc3)C2=O)cc1	9.5	3.5	43.5*	-2.6	/	13.3
COc1cccc(-c2ccc([C@@H]3[C@@H](CO)N4CCCCN(C(=O)Cc5ccncc5)C[C@@H]34)cc2)c1	/	/	1.4*	0.0	5.5	/	FGF22 binding-2=0.065[42 µM];SYPRO no-protein=i
CC1=C2C[C@H]3[C@@H](CC=C4C[C@@H](O)CC[C@@]43C)[C@@H]2CC[C@]12O[C@@H]1C[C@H](C)CN[C@@H]1C2C (stereo partly drawn)	/	/	-0.1	-0.7	/	/
COc1ccc(-n2c(-c3ccccc3Br)nc3ccccc3c2=O)cc1	-17.2	-0.7	-0.2	35.0*	-2.9	-3.6
CN1C(=O)C(=Cc2ccccc2Oc2ccc(Cl)cc2)C(=O)N(C)C1=O	-5.7	1.5	/	/	/	-16.5
C/C=C/c1ccc(C2[C@@H]3CN(C(=O)C4CC4)C[C@H]2N3)cc1 (stereo partly drawn)	/	/	/	1.0	/	/
CC=Cc1ccc2n(c1=O)C[C@H]1[C@H](CO)[C@@H](C(=O)N(C)C)N[C@@H]21 (mixture of isomers)	/	/	1.7*	-6.7	1.5	/	FGF22 binding-2=0.031;SYPRO no-protein=i
OC[C@H]1Nc2ccc(C#Cc3cccnc3)cc2[C@H]2NCC[C@H]21	/	/	/	-9.9	/	/
CC=Cc1ccc2n(c1=O)C[C@H]1[C@H](CO)[C@@H](C(=O)OC)[C@@H]2N1C(=O)CC1CC1 (mixture of isomers)	/	/	0.2	-9.9	0.1	/
OCCNCCc1c[nH]c2ccc(OCc3ccccc3)cc12	12.3	4.1	-0.1	19.9*	0.7	-2.9
CCCCn1c(=O)c(C(=O)Nc2ccccc2S(N)(=O)=O)c(O)c2ccccc21	-12.3	-3.3	/	/	-87.6	-20.5
Clc1ccccc1CN1CCNCC1	-7.8	0.9	0.2	-1.6	22.4*	-8.1	PglD inh SP=0.3

Compound activity deposited in PubChem BioAssay by Broad Institute.
